From PubChem BioAssay (NCI)
About 83,000 compounds went through this panel and 20% of them were active in at least one assay; those are over-represented in the sample as a whole.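 Treatment: one concentration, 48 hours, 96-well format. Scoring: percent growth, with anything below 10 considered active.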 Unmarked numbers belong to inactive results. Activity calls are given as the source filed them.

system: IGROV1 ovarian; experiment: NCI-60 one-dose screen, 48 h (100 = growth as untreated, 0 = no growth, -100 = all killed); conditions: 10 µM unless noted
Method: Growth inhibition of the IGROV1 human tumor cell line is measured as a screen for anti-cancer activity. Cells are grown in 96 well plates and exposed to the test compound for 48 hours. Compounds are tested at a single concentration, which is 10^-5 M for most compounds. The reported endpoint is percent growth (GI% or GIPRCNT), where numbers from 0 - 100% represent growth inhibition, and numbers from -100% - 0 represent cell death. For example, a value of 40 represents 60% growth inhibition. A value of 0 means no net growth occurred over the course of the experiment. A value of -40 indicates 40% of cells at the beginning of the experiment died by the end of the experiment. A value of -100 means all cells are dead at the end of the experiment.
NCI-60 Human Tumor Cell Lines Screen was performed using the standard one-dose NCI protocol, which is described in more detail at https://dtp.cancer.gov/discovery_development/nci-60/default.htm.
Compounds with GIPRCNT values below 10 were considered active. Activity score was based on GIPRCNT using the following formula: […]
Score is 0 for GIPRCNT values of 100 or above, 50 for GIPRCNT values of 0, and 100 for GIPRCNT values of -100.

In the case of `COc1ccc(/C=C2/CCc3cc4ccc(OC)cc4[o+]c32)c(O)c1`, the growth is reported as 9.32% (active).
`Cc1ccc(C(=O)Nc2ccc(CN3CCN(C)CC3)c(C(F)(F)F)c2)cc1C#Cc1cnc(N)c2ccccc12` was tested, and the growth was -37.6% (active).
With `O=C1CCc2c(sc3[nH]c(=S)n(-c4cc(C(F)(F)F)cc(C(F)(F)F)c4)c(=O)c23)C1` the growth was -10.5% (active).
`c1ccc(-c2nc(N3CCNCC3)c3oc(-c4ccccc4)nc3n2)cc1` was tested, and the growth was -88.8% (active).

Compared with `COc1cc(OC)cc(C(=O)Nc2cnc(Nc3ccc(N4CCOCC4)nc3)nc2Oc2ccc(C(F)(F)F)cc2)c1`, `O=C(Nc1ccccc1)Nc1ccccc1CNc1nc(Nc2ccc(OCCN3CCCC3)cc2)ncc1Cl` is higher in growth: 77.4% for the first, 84.2% for the second.

First: COc1ccc(-c2cc(-c3ccc(Cl)cc3)c(C#N)c(=O)n2CCCCC(=O)NO)cc1
Second: COc1ccc(NC(=O)c2ccc(NC3=C(c4ccc(Cl)cc4)C(=O)NC3=O)cc2)cc1
The growth of the first is lower: 69% for the first, 92.8% for the second.

Compared with `COC(=O)CNC(=O)c1ccc(NC(=O)c2[nH]c(C)c(Cl)c2Cl)c(O[C@H]2CCNC2)c1`, `CCOC(=O)c1cnc2sc(-c3ccc(OC)cc3)nc2c1Cl` is lower in growth: 111% for the first, 102% for the second.

Going from `COc1ccc(/C=N/NC(=O)Cn2nnc3ccccc32)cc1` to `O=C(Cn1cc(CSc2nc3ccccc3o2)nn1)Nc1ccc([N+](=O)[O-])cc1`, the growth falls from 95.9% to 91.6%.

First: CC(C)(C)n1cc(-c2ccnc(NCCNS(=O)(=O)c3ccc(C(F)(F)F)cc3)c2)c(-c2ccccc2)n1
Second: O=c1c(Cc2ccc(F)cc2)cc(-c2ccccc2)nn1C/C(=N/O)c1ccccc1
The growth of the first is higher: 97.3% for the first, 47.3% for the second.

Going from `NCCCCCNc1noc(Cc2c[nH]c3cc(Br)ccc23)n1` to `CCCCCCC/C=N/NC(=O)c1ccc(-n2cc(-c3ccccc3)nn2)cc1`, the growth rises from 34.5% to 74.9%.

First: CC(C)c1nc(N(C)S(C)(=O)=O)nc(-c2ccc(F)cc2)c1/C=C/C(=O)C[C@@H](O)CC(=O)O
Second: COC(=O)c1ccc(-n2cc(CCCOS(=O)(=O)c3ccc(F)cc3)nn2)cc1
The growth of the first is higher: 105% for the first, 102% for the second.

`C(CCCSC1=NCCN1)CCSC1=NCCN1` and `O=C(Nc1ccccc1C(F)(F)F)C1=NCCCCN1` are the same in growth: 101% for the first, 101% for the second.

Going from `N#Cc1nn(-c2ccccn2)c(N)c1C#N` to `Cc1nn(C)c2ncnc(Nc3ccccc3Br)c12`, the growth falls from 108% to 105%.

First: C#Cc1ccc(NC(=O)Cc2ccc(/C=C/C(=O)c3nccn3C)cc2)cc1
Second: Cc1ccc(NC(=O)c2ccc(Nc3ncnc4c3cnn4-c3cccc(F)c3)cc2)cc1
The growth of the first is lower: 52.8% for the first, 97.9% for the second.

Going from `CN(C)CCOc1nc2c3cc([N+](=O)[O-])ccc3nn2c2ccccc12` to `COc1nc2ccccc2cc1/C=[N+](\[O-])c1ccccc1`, the growth rises from 29.8% to 86.7%.

First: CC1(C)CC[C@]2(CO)CC[C@]3(C)[C@H](CC[C@@H]4[C@@]5(C)CC[C@H](O)C(C)(C)[C@@H]5CC[C@]43C)[C@H]2[C@H]1O
Second: CC(CN)[C@@H]1CC[C@]2(CO)CC[C@]3(C)[C@H](CC[C@@H]4[C@@]5(C)CCC(NCCO)C(C)(C)[C@@H]5CC[C@]43C)[C@@H]12 (stereo not given in full)
The growth of the first is higher: 102% for the first, 71.4% for the second.

Compared with `COc1ccc(-n2c(=O)n(-c3ccc(-c4nc5ccc(F)cc5s4)cc3)c(=O)c3cccnc32)cc1`, `Cc1cc(=O)oc2cc(Oc3nc(-c4ccccc4)cn4c(-c5ccccc5)cnc34)ccc12` is lower in growth: 90.5% for the first, 83.7% for the second.

First: CCOc1ccc(-c2cc(C3(S(=O)(=O)c4ccc(C)cc4)CC=CC3)on2)cc1
Second: C=CN(C(=O)N1CCN(c2cc3c(cc2F)c(=O)c(C(=O)O)cn3C2CC2)CC1)c1nc(-c2ccc(C)cc2)cs1
The growth of the first is higher: 88.5% for the first, 22.4% for the second.

First: CCOC(=O)CC1CSC(N/N=C(/C)c2cccc(C(F)(F)F)c2)=N1 (stereo not given)
Second: Cc1[nH]c(C2CC(c3ccc(C(F)(F)F)c(F)c3)=NN2C)c(C)c1C(=O)NCC(F)(F)F (stereo not given)
The growth of the first is higher: 94.5% for the first, 79.9% for the second.

Going from `Cc1cc(C)n(C(=O)CSc2nc3sc4c(c3c(=O)n2-c2ccccc2)CCCCC4)n1` to `CCN1C(=O)N(CC)C2C1NN=c1s/c(=C\c3ccc(F)cc3)c(=O)n12` (stereo not given), the growth falls from 107% to 23%.

First: C/C(=N\NC(=O)c1ccc(C(C)(C)C)cc1)c1ccc(O)cc1O
Second: Cc1csc(Nc2nc(-c3cccc(Cl)c3)nc(C(Cl)(Cl)Cl)n2)n1
The growth of the first is lower: 23.8% for the first, 83.1% for the second.

Going from `N#CC1=C(N)Oc2c(ccc3ccccc23)C1c1cc2ccccc2n2nnnc12` (stereo not given) to `Clc1nc(N2CCC[N+]3(CC2)CC[N+]2(CCCNCC2)CC3)nc(N2CCC[N+]3(CC2)CC[N+]2(CCCNCC2)CC3)n1` (stereo not given), the growth rises from 33.3% to 97.3%.
